USP1 inh – blocks the human USP1/UAF1 deubiquitinase complex | O94782 | recombinant USP1/UAF1, Ub-Rhodamine cleavage fluorescence | Potency, µM (top dose mostly 57.1 µM), for inactives: top-dose activity change, negative = inhibition, actives largely listed as inhibitors | 390,000 compounds, 0.23% hits; note: potency is the fitted concentration of half-maximal effect; nearly all actives have a fitted effect of over 60% in size
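USP1/UAF1 complex (1 nM) preincubated 15 min at room temperature with compound, then Ub-Rho substrate (150 nM final) added. Kinetic fluorescence at 480/540 nm over 6 reads at 60 s intervals; 50 mM HEPES pH 7.8, 0.5 mM EDTA, 0.1 mg/ml BSA, 1 mM TCEP, 0.01% Tween-20.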
PLK1 PBD inh – blocks phosphopeptide binding to human PLK1 polo-box domain. Plk1 PBD binding of FITC phosphopeptide, fluorescence polarization. P53350. Potency, µM, without a hit: max response, negative = inhibition, usual class: inhibitors. AID 720504. 360,000 compounds, 2.8% hits; note: potency is the fitted concentration of half-maximal effect; series mostly up to about 57 µM; nearly all actives have a fitted effect of over 65% in size
Target sequence (P53350 whole entry, looked up, the tested form may be a part): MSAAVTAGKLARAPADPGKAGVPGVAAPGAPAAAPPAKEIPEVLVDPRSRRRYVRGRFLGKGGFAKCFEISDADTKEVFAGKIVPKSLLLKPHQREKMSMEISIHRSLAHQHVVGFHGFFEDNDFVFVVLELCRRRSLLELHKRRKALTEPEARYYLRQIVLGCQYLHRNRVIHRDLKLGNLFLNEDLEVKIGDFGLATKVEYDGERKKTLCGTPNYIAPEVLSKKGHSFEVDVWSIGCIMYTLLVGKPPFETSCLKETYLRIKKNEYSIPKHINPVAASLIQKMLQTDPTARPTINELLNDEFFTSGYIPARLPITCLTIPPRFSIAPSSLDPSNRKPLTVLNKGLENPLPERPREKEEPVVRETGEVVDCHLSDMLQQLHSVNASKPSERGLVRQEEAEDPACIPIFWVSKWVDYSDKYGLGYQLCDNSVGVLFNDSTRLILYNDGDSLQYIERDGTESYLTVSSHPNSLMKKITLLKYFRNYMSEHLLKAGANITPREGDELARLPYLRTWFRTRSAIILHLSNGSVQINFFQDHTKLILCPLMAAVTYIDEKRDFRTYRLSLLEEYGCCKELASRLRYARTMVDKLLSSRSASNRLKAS
USP2a inh – blocks human ubiquitin-specific protease USP2a; 330,000 compounds, 0.01% hits; Potency, µM (series often up to 38.3 µM), without a hit: top-dose activity change, negative = inhibition, actives largely listed as inhibitors; O75604; AID 463254; USP2 core, Ub-CHOP2 coupled fluorogenic reporter, 485/531;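 note: potency is the fitted concentration of half-maximal effect; plate controls were DMSO wells for no effect and full inhibition by NEM control for full effect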
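Deubiquitinase activity read as fluorescence (485/531 nm) after Ub-CHOP2 cleavage activates the enterokinase reporter on its substrate; USP2 core 10nM, Ub-CHOP2 and substrate 25nM each, 30min compound preincubation then 60min RT; data normalized to NEM, curves fitted.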
VDR inh – vitamin D3 receptor (human) inhibition | P11473 | VDR-SRC2-3 peptide fluorescence polarization, 2 h | Potency, µM, without a hit: max response, negative = inhibition, hits mostly inhibitors | 400,000 compounds, 0.93% hits | AID 504847; note: potency is the fitted concentration of half-maximal effect
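Fluorescence polarization assay of small-molecule disruption of VDR binding to coregulator peptide SRC2-3. Compounds and controls pin-transferred, then read after 2 h incubation at ambient room temperature.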
Coupling enz – coupling enzyme interference in Giardia aldolase counter-screen. activity change, negative = inhibition, % at 58.2 µM, hits read low. coupling enzyme system counterscreen, AmpLite Red fluorescence. 290,000 compounds, 0.67% hits; in the data active = activity change below about -30%
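Counterscreen of the coupled detection system alone, without aldolase: glyceraldehyde-3-phosphate coupling enzymes plus AmpLite Red readout. Compounds at 57.5 uM final, 10 min RT preincubation, 20 min RT reaction, fluorescence 525/598 nm.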
GALK inh – inhibitors of human galactokinase; Purified GALK, Kinase-Glo residual ATP luminescence; Potency, µM (titrated, usually from 57.5 µM), inactives show top-dose activity change, negative = inhibition, usual class: inhibitors; 270,000 compounds, 0.007% hits; note: potency is the fitted concentration of half-maximal effect
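5 nM enzyme, 35 uM ATP, 100 uM galactose, 20 mM HEPES pH8.0, 5 mM MgCl2; 1 h RT; residual ATP by Kinase-Glo Plus luminescence, qHTS format.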
* = called active by the depositor; ? = inconclusive; . = no result given. The list is not random: actives were taken first. Their share in the collection is about 3.2%. Unless noted, calls come from the whole dose curve; as a rule, active = well fitted curve in the direction sought with a large enough effect; inconclusive = small, poorly fitted or top-dose-only effect, or another doubt; inactive = no such curve, though single readings can be large; an effect the other way counts as inactive or inconclusive. Unless noted, % is set by controls: 0 for no effect and ±100 for the full control effect.

SMILES	USP1 inh	PLK1 PBD inh	USP2a inh	VDR inh	Coupling enz	GALK inh
COc1cc(C2c3sc(=O)[nH]c3SC3C(=O)N(c4ccc(Br)cc4)C(=O)C32)ccc1O (stereo unspecified)	-22%	-20%	0%	-7%	3	-6%
CC(C)CC(=O)NC(=S)Nc1ccc(S(=O)(=O)N2CCN(C)CC2)cc1	8%	-2%	2%	4%	0	0%
C=CCNC(=S)Nc1ccc(Cl)cc1	1%	13µM*	2%	-1%	2	-1%
CCOc1ccc(C(=O)CCN2CCCCC2)cc1	-16%	?	-2%	?	0	6%
N=c1n(CCN2CCCC2)c2ccccc2n1CC(O)c1ccc(Cl)c(Cl)c1 (stereo unspecified)	-8%	24µM*	1%	13%	2	1%
CCn1c(SCC(=O)Nc2cc(NC(C)=O)ccc2OC)nnc1-c1ccccn1	-5%	1%	-1%	5%	-1	-4%
COc1ccc(NC(=O)c2cnc(C)cn2)c2ncccc12	.	.	4%	.	1	1%
CCOc1ccc2[nH]c(=O)c(C(c3nnnn3Cc3ccco3)N3CCN(C)CC3)cc2c1 (stereo unspecified)	-11%	-13%	-1%	9%	-67*	1µM*
N#C/C(=C\c1c(Oc2ccc(Br)cc2)nc2ccccn2c1=O)c1nc2ccccc2s1	-5%	.	.	40µM*	.	.
Cc1ccc(/C=C/C(=O)OCC(=O)N2CC(=O)Nc3ccccc32)o1	?	27µM*	1%	-24%	-16	-1%
Cc1oc(-c2ccccc2F)nc1CSCC(=O)NC1CC1	-19%	27µM*	0%	?	-1	0%
COc1ccccc1N1CCN(C(c2cc3ccc(C)cc3[nH]c2=O)c2nnnn2C2CCCC2)CC1 (stereo unspecified)	-14%	-9%	-5%	-16%	-34*	-1%
CCc1ccc(OCC(=O)N/N=C/c2cc([N+](=O)[O-])ccc2N2CCOCC2)cc1	-15%	2%	3%	15%	-19	-1%
CCCc1nc2c(=O)n(C)c(=O)nc-2n(C)n1	0.1µM*	-15%	9%	-12%	-74*	1.8µM*
CCc1ccc(NC(=O)CN(CC(=O)Nc2ccc(CC)cc2)CC(C)O)cc1 (stereo unspecified)	-20%	27µM*	-8%	-26%	-2	1%
CC(OC(=O)c1ccc2c(=O)n3c(nc2c1)CCC3)C(N)=O (stereo unspecified)	-16%	21µM*	9%	-6%	2	1%
CC(C)CCN1C(=O)CSCC1(C)C(=O)NCc1ccccc1 (stereo unspecified)	.	-11%	.	.	.	.
Cc1oc2ccc(O)c(CN3CCOCC3)c2c1C(=O)c1ccc(Cl)cc1	-4%	3%	-11%	-7%	-40*	0%
CCCCCOc1ccc(CSc2n[nH]c(C)n2)cc1	-4%	30µM*	1%	?	-25	3%
COc1cc(/C=C2\C(=N)N3N=C(N4CCOCC4)SC3=NC2=O)ccc1OC(=O)c1ccccc1	-3%	27µM*	-8%	?	-2	.
Cc1oc(/N=C/c2ccccc2)c(C#N)c1C	-8%	-12%	4%	-6%	1	-3%
COc1ccccc1NC(=O)CCn1nc(-c2ccccc2)c2ccccc2c1=O	-29%	.	.	56µM*	.	.
N=C1CCCN1c1ccccc1O	-5%	1%	0%	-3%	-2	1%
O=c1nc(SCc2c(F)cccc2Cl)nc(-c2ccc(Cl)cc2)[nH]1	-19%	21µM*	2%	-3%	7	-16%
CCC(=O)Nc1c(C#N)c2nc3ccccc3nc2n1C1CCCCC1	-9%	0%	1%	6%	-2	0%
SMILES	USP1 inh	PLK1 PBD inh	USP2a inh	VDR inh	Coupling enz	GALK inh
Cn1cc([N+](=O)[O-])c(C(=O)Nc2sc3c(c2C#N)CCC3)n1	-6%	-2%	5%	-9%	.	0%
O=C(CSc1nnc(-c2cccnc2)n1-c1ccc(F)cc1)NCc1ccc2c(c1)OCO2	7%	12µM*	3%	-5%	2	-1%
Cc1ccc(S(=O)(=O)Oc2ccccc2/C=N/O)cc1	-25%	-1%	0%	-25%	-3	2%
C[C@@H](NC(=O)Cn1ccc(N)nc1=O)c1cccc2ccccc12	-2%	-10%	-2%	5%	.	.
CC(C)n1c(=S)[nH]c2ccccc21	-8%	25µM*	2%	-8%	-21	0%
CSc1sc(-c2n[nH]c(=S)n2C)c2c1C=CCC2	-18%	?	-1%	-4%	-34*	4%
CCN(CC)S(=O)(=O)c1ccc2oc(C(=O)NCCN3CCOCC3)c(C)c2c1	-13%	27µM*	0%	-16%	0	6%
O=C(O)C1CCCCC1C(=O)Nc1cccc(Br)c1 (stereo unspecified)	?	-20%	4%	-9%	.	.
Cc1cc(C(=O)COC(=O)c2cccnc2Cl)c(C)n1CC1CCCO1 (stereo unspecified)	-19%	2%	1%	89µM*	3	11%
CCOC(=O)/C(=C/c1ccc(OC(=O)c2ccccc2)cc1)C(C)=O	-16%	5.3µM*	2%	?	2	.
CCOc1cc(C(=S)N2CCCC2)ccc1O	-6%	19µM*	1%	?	6	4%
O=C(COC(=O)C1c2ccccc2Oc2ccccc21)NC1CCS(=O)(=O)C1 (stereo unspecified)	-7%	12µM*	1%	?	-13	4%
S=C(NNc1ccnc2cc(Cl)ccc12)Nc1ccc(Cl)cc1Cl	-27%	?	-11%	79µM*	-1	5%
CC1=C/C(=C\c2ccc(Br)o2)C(=O)O1	28%	19µM*	5%	2%	-1	-1%
CCn1c(C)cs/c1=N\S(=O)(=O)c1ccccc1	-18%	-1%	2%	-23%	.	.
CCc1ccc([C@@H]2CC=C(C(=O)O)[C@H](c3ccc(C(C)(C)C)cc3)N2S(=O)(=O)c2ccc(C)cc2)cc1	?	24µM*	?	-24%	.	.
CC[C@@H]1Cn2c(c3nc(-c4cc(Cl)cc(Cl)c4Cl)nc-3n(C)c2=O)N1	.	.	.	0%	0	.
Cn1cnnc1SCC(=O)Nc1sc2c(c1C(N)=O)CCC2	-29%	27µM*	-1%	-9%	0	-3%
O=c1c(C(c2ccc(Cl)cc2)c2c(O)nc3n(c2=O)CCS3)c(O)nc2n1CCS2	-2%	27µM*	-1%	?	8	6%
Cc1ccccc1OCC(=O)Nc1cc(S(=O)(=O)N2CCCCC2)ccc1N1CCN(C)CC1	-9%	2%	0%	2%	-3	7%
CC(=O)Nc1ccc(S(=O)(=O)NCC(=O)NCCc2ccc(S(N)(=O)=O)cc2)cc1	-22%	-11%	3%	11%	0	-2%
COc1ccc(CCNC(=O)CCC(=O)N2CCOc3ccccc32)cc1OC	0%	1%	-1%	-4%	-2	.
Cc1ccc(OCC(=O)N/N=C/c2ccc([N+](=O)[O-])o2)cc1	-11%	-13%	2%	5%	0	0%
CN(C)CCCCSC(=N)N	.	.	.	.	9	.

Compound activity as filed in PubChem.
